Source: PubChem BioAssay (several laboratories)
A selection: hits, their analogues and other compounds. The true share with any hit is near 3.7%.
NLRP3 yeast inh: inhibitors of NALP3 inflammasome in yeast; Yeast reconstituted NLRP3/ASC/caspase-1, beta-gal luminescence, 24 h; inhibition, % at 10 µM; 0.39% of 330,000 active; AID 2825;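 active means inhibition of 50% or more; inactive means inhibition below 50%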;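 further: plate controls were induced DMSO wells for no effect and uninduced yeast grown without galactose for full effect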
tim23-1 inh: inhibits growth of tim23-1 mutant yeast; S. cerevisiae tim23-1 growth, BacTiter-Glo luminescence, 24 h; inhibition, % at 20 µM; 1.3% of 330,000 active; AID 463212;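 active means growth inhibition of the mutant yeast at or above 50%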;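 further: temperature-sensitive mutant grown at 25 °C; plate controls were DMSO-treated mutant yeast for no effect and medium wells lacking yeast for full effect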
tim10-1 inh: inhibits growth of tim10-1 mutant yeast | inhibition, % at 20 µM | 2.2% of 330,000 active | S. cerevisiae tim10-1 ts strain growth, BacTiter-Glo, 24 h;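 active means inhibition of at least 40%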;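 further: mutant grown at 25 °C; 0% = DMSO wells with yeast and 100% = wells holding no yeast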
PfHsp90 yeast 2: reduces growth (ATP signal) of yeast expressing P. falciparum Hsp90; S. cerevisiae expressing PfHsp90, BacTiter-Glo ATP, 48 h; yeast lacking PDR1 and PDR3 efflux regulators; inhibition, % at 9.4 µM; 0.32% of 310,000 active; AID 504621;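 active means every replicate shows inhibition above about 80%, whatever the replicate mean, limit read from the data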;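 further: 0% = DMSO neutral controls and 100% = 20 µM radicicol positive controls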
TIM10 inh: inhibits growth of TIM10 yeast strain | S. cerevisiae TIM10 strain growth, BacTiter-Glo luminescence, 24 h | inhibition, % at 10 µM | 1.4% of 330,000 active;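 active means inhibition of 40% or more at the single tested concentration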;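 further: wild-type TIM10 isogenic control strain grown at permissive 25 °C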
tim10-1 confirm: confirmation of tim10-1 mutant yeast growth inhibitors | AID 463213 | S. cerevisiae tim10-1 ts strain growth, BacTiter-Glo, 24 h | shares compounds with tim10-1 inh | inhibition, % at 20 µM | 56% of 7,400 active;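 active means inhibition of yeast growth at or above a set limit in either of two repeat tests at 20 µM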;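 further: tim10-1 mutant grown at permissive 25 °C to find synthetic lethal compounds; 0% = DMSO yeast wells and 100% = medium wells without yeast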
* marks the source's active call; other numbers are inactive results; x = not tested or not shown.

SMILES	NLRP3 yeast inh	tim23-1 inh	tim10-1 inh	PfHsp90 yeast 2	TIM10 inh	tim10-1 confirm
COc1ccccc1/C=C/C(=O)NC(=S)N1CCN(C)CC1	11	-4	11	9	-4	x
O=C(NCCCN1CCOCC1)c1ccc(/C=C2\Oc3ccccc3N(Cc3ccccc3F)C2=O)cc1	9	42	47*	23	9	12
CCn1c(SCC(=O)NNC(=O)c2ccc(C)cc2)nnc1-c1ccco1	11	1	-20	3	-14	x
COCCN(C(=O)CCC(=O)Nc1cc(C)on1)C(C(=O)NC1CCCC1)c1ccccc1C (stereo not given)	-1	13	-6	11	10	x
O=C(COc1ccccc1Cl)N1CCN(c2ccc([N+](=O)[O-])c(N3CCCCC3)c2)CC1	17	38	22	-4	19	x
COCCNC(=O)CCCn1c(=O)c2cc(OC)c(OC)cc2n(CC(=O)Nc2ccc(F)cc2)c1=O	15	8	5	-30	-2	x
CS(=O)(=O)c1ccc(NC(=O)CCN2C(=O)C3CCCCC3C2=O)cc1 (stereo not given)	12	14	-4	-4	-2	x
CCN(CCCNC(=O)CN1C(=O)COc2ccc(S(=O)(=O)N3CCC(C)CC3)cc21)Cc1ccccc1	7	-21	3	-6	2	x
CC(C)Nc1nc(Cl)nc(NCCOc2ccccc2)n1	18	-12	40*	15	8	23
COc1ccccc1NC(=O)C1CCCCN1S(=O)(=O)c1ccc(F)cc1 (stereo not given)	17	29	35	-1	25	x
O=C(N/N=C\c1ccc([N+](=O)[O-])s1)C1COc2ccccc2O1 (stereo not given)	39	-11	-12	-9	-52	x
Nc1c(N2CCN(c3ccccc3)CC2)c2ccccc2oc1=O	4	27	49*	2	11	27*
COc1ccc(/C=N/NC(=O)CCn2c3ccccc3c3ccccc32)cc1O	14	43	45*	0	33	16
O=S(=O)(c1ccc2[nH]ccc2c1)N1CCCCCC1	-25	39	44*	-33	18	6
C/C(=N\NC(=O)Cc1csc(N2CCOCC2)n1)c1ccc(Cl)c(Cl)c1	10	18	41*	6	39	19
Cc1cc2[nH]c(=O)c(=O)[nH]c2cc1S(=O)(=O)Nc1ccccc1F	20	0	-5	28	3	x
N/C(=N\OC(=O)C1CCCCC1)c1cccc([N+](=O)[O-])c1	12	31	47*	-21	26	49*
O=C(CN1CCN(S(=O)(=O)c2ccc(Br)cc2)CC1)c1ccc(O)c(O)c1	30	-4	5	8	-7	x
CCSC1=C(C#N)C(c2ccc(C)o2)CC(=O)N1 (stereo not given)	-14	41	4	-17	6	x
Cc1nnc(N/N=C/c2cccc(OCc3ccc(Cl)c(Cl)c3)c2)n1N	16	41	43*	-11	24	36*
CN(C)S(=O)(=O)c1cccc(-c2nnc(SCCNCCO)n2-c2ccc(F)cc2)c1	18	-3	5	-7	-7	x
CCC1CCCCN1Cc1cc(OC)c(O)c([N+](=O)[O-])c1 (stereo not given)	-73	-1	43*	x	4	14
CCc1nc2c(c(=O)c3ccccc3n2C)c(=O)n1C1CCCCCC1	38	45	41*	23	-2	11
CC(C)NS(=O)(=O)c1ccc(Oc2ncc(C(F)(F)F)cc2Cl)cc1	8	20	49*	-71	8	26
COc1ccc(/C=C(\C#N)C(=O)OCC(=O)NCc2ccccc2OC)cc1	18	1	2	-14	-9	x
SMILES	NLRP3 yeast inh	tim23-1 inh	tim10-1 inh	PfHsp90 yeast 2	TIM10 inh	tim10-1 confirm
CC(C)C[C@H](NC(=O)OC(C)(C)C)C(=O)N[C@@H](CO)[C@H](O)[C@@H]1C[C@@H]1C(=O)N1CCCC1	0	1	3	-13	1	x
CCOc1ccc2nc(NCCCNS(=O)(=O)c3ccccc3)c(C#N)cc2c1	1	21	42*	-7	3	19
CCc1ccc2nc3nc(C)cc(C)c3c(N)c2c1	10	8	47*	-3	36	41*
CCN1C(=O)/C(=C/c2c(C)nn(C)c2C)SC1=S	14	45	55*	x	25	44*
CC(C)Cn1nc(NC(=O)C2CCCO2)c2cc3ccccc3nc21 (stereo not given)	10	37	2	2	-8	x
COc1ccc(NC(=O)c2ccco2)cc1NC(=O)c1ccc(C)cc1	28	-35	-42	x	-6	x
O=C(OC1CCCCC1=O)c1cccc(S(=O)(=O)N2CCCCC2)c1 (stereo not given)	16	47	43*	-17	23	22
Cc1nc(Oc2ccccc2)c2oc3ccccc3c2n1	0	6	42*	-4	13	24
CCc1c(C)[nH]n(-c2nc(-c3ccccc3)cs2)c1=O	-20	33	50*	21	18	31*
CC(Oc1cccc2ccccc12)C(=O)N/N=C/c1cccnc1 (stereo not given)	13	22	44*	2	7	-3
O=S(=O)(c1ccc(Oc2ccc(F)c(Cl)c2)nc1)N1CCOCC1	13	6	3	x	2	x
COc1cc(C)c(NC(=S)Nc2ccc(Cl)c(Cl)c2)cc1OC	-6	34	45*	-8	26	23
COc1ccc2[nH]cc(C=O)c2c1	7	-10	8	x	8	x
Cc1nn(Cc2cccc(C(=O)NC34CC5CC(CC(C5)C3)C4)c2)c(C)c1Br	0	26	43*	9	20	28
CCc1ccc(CNC(=O)c2ccc(NC(=O)C3=CSCCO3)cc2)cc1	23	29	44*	-29	8	14
COc1cc(/C=N/NC(=O)c2cc(-c3ccccc3)nc3ccccc23)ccc1O	3	23	41*	-23	12	31
C=CCN(C(=O)c1cccc(S(=O)(=O)N2CCN(C)CC2)c1)c1nc(-c2ccccc2)cs1	3	48	50*	0	31	41*
CC(C)c1ccc2oc(-c3cc(N)ccc3O)nc2c1	9	49	52*	-107	4	33*
CN(C)c1ccc(C(=O)/C=C/c2cccnc2)cc1	29	19	19	-10	9	x
COc1ccc(NC(=O)C2CCN(c3cc(C)nc(-c4ccccc4)n3)CC2)cc1	19	38	43*	14	22	30
Cc1cccc(C)c1OCC(=O)N=Nc1c(O)[nH]c2ccc(Br)cc12	6	31	53*	-19	32	35*
Cc1ccccc1N=Nc1ccc(O)c2ncccc12	x	x	x	-33	x	x
